The full list was thinned out, with hits kept by preference.
RORgamma inh = qHTS for inhibitors of ROR gamma transcriptional activity; Nuclear receptor ROR-gamma (Mus musculus), P51450; Drosophila S2 Gal4-RORgamma UAS-luciferase reporter, 20 h; Potency, µM (doses to about 53.6 µM), actives largely listed as inhibitors; 310,000 tested, 5.4% active; further: nearly all actives have a fitted effect of over 60% in size
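In this cell-based reporter format, copper sulfate (700 uM final) drives Gal4–ROR gamma fusion expression from a metallothionein promoter in Drosophila Schneider cells; compounds preincubated 1 hr, reporter read after 20 hr at ambient temperature.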
ERG Ets-DNA blk = qHTS for Small Molecule Inhibitors of the ERG Ets/DNA interaction; Transcriptional regulator ERG (Homo sapiens), P11308; Potency, µM (doses to about 76.9 µM), hits mostly inhibitors; fluorescence polarization, His-ERG Ets domain / labelled DNA; 370,000 tested, 0.028% active; active means well fitted inhibition curve with a large enough effect in the polarisation, with a control signal flat; inconclusive means small, poorly fitted or top-dose-only effect, or effect the other way, or a change in a side signal; inactive means no such curve, though single readings can be large or run the other way; the % refers to the polarisation;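 further: polarization taken with two DNA probes labelled with fluorescein and Texas red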
Target sequence (P11308 whole entry, looked up, the tested form may be a part): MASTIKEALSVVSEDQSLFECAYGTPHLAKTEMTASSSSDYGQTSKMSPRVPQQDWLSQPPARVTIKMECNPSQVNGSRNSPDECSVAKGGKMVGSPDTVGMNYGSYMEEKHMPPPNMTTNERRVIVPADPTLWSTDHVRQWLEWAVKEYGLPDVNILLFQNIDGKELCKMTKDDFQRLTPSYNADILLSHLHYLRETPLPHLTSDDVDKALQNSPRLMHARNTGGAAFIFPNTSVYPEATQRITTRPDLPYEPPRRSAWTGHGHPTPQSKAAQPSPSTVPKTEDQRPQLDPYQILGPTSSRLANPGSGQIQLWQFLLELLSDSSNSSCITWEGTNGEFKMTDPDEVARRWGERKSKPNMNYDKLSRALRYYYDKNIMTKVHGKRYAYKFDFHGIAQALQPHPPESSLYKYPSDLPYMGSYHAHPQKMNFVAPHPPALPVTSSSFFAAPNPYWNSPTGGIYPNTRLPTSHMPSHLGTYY
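His-tagged ERG Ets domain (1 uM in the protein solution; 300mM KCl, 50mM Tris-HCl, 1mM EDTA, 1mM DTT, pH 7.5) received compound, then a probe mix of 5 nM fluorescein-DNA and 100nM Texas-615-DNA. Fluorescence polarization was read for both dyes.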
VP16 counter = VP16 counterscreen qHTS for inhibitors of ROR gamma transcriptional activity; Potency, µM (highest dose often 53.6 µM), actives largely listed as inhibitors; 310,000 tested, 3.5% active; Drosophila S2 Gal4-VP16 UAS-luciferase, luminescence, 20 h;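 further: Gal4-VP16 expression switched on by copper sulfate through the metallothionein promoter; nearly all actives have a fitted effect of over 50% in size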
Integrin act MD = qHTS for Activators of Integrin-Mediated Alleviation for Muscular Dystrophy | alpha7betagal myoblasts, beta-gal FDG fluorescence, 48 h | Potency, µM (series often up to 38.3 µM), usual class: activators | 350,000 tested, 0.064% active | AID 624291, 2012; further: nearly all actives have a fitted effect of over 60% in size
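Alpha7betagal+/- myoblasts (passage 13) were plated 16-24 hr, then exposed to compounds (1:260 dilution of DMSO stock) for 48 hours at 37C. After MPER lysis, β-galactosidase reporter activity was read as FDG fluorescence (ex 480/em 540) after 30 minutes.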
Giardia killer = Small Molecules that selectively kill Giardia lamblia: qHTS | activity change, % at 7.66 µM, hits read low | Giardia lamblia trophozoite viability | 340,000 tested, 0.15% active | AID 540267, 2011; in the data active means activity change below about -80%; inconclusive means between about -30% and that limit;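 further: parasites exposed to compound for two days anaerobically before the ATP read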
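Trophozoites 100 cells/well + cpd; 48 hrs, 37 deg C, anaerobic. ATPLite 1-Step added, 15-30 min RT, luminescence read (ATP-based viability).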
Hits are given with their value; [ ] = another dose, or the depositor's remark. Unless noted, the call rests on the fitted dose curve; in most records, active means well fitted curve in the direction sought with a large enough effect; inconclusive means small, poorly fitted or top-dose-only effect, or another doubt; inactive means no such curve, though single readings can be large; an effect the other way counts as inactive or inconclusive.

For Cc1cccc2cc3c(NC(=O)c4ccccn4)nn(C)c3nc12 the results were RORgamma inh 2µM, ERG Ets-DNA blk inactive, VP16 counter 4µM, Integrin act MD inactive and Giardia killer inactive.
Screening Cc1nn(-c2nnc(C)c(=O)[nH]2)c(C)c1SCC(=O)Nc1ccc(C(C)C)cc1 returned RORgamma inh 1.1µM, ERG Ets-DNA blk inactive, VP16 counter inactive, Integrin act MD inactive and Giardia killer inactive.
Screening CCCNC(=S)NNC(=O)c1cc(-c2cccnc2)nc2ccccc12 returned RORgamma inh inconclusive, ERG Ets-DNA blk inactive, VP16 counter inactive, Integrin act MD inactive and Giardia killer inactive.
`COc1ccc(O[C@H]2C=C[C@@H](c3ccccc3)O[C@H]2CO/N=C2/c3cc(OC)ccc3O[C@@H](c3cccc(OC)c3)[C@H]2O)cc1` gave RORgamma inh inactive[10 µM] and VP16 counter inactive[10 µM].
Screening COc1ccc(/C=C2\C(=O)NC(=S)N2C(=O)c2ccc(C)cc2)cc1 returned RORgamma inh 22µM, ERG Ets-DNA blk inactive, VP16 counter inconclusive, Integrin act MD inactive and Giardia killer inactive.
Screening CCN1CC=C2C(C#N)=C(N)C(C#N)(C#N)C(c3cc(Cl)ccc3Cl)C2C1 (centres undefined) returned RORgamma inh inactive, ERG Ets-DNA blk inactive, VP16 counter inactive, Integrin act MD inactive and Giardia killer inactive.
CN(C)c1ccc(/C=N/n2c(-c3ccccc3Br)n[nH]c2=S)cc1 was read as RORgamma inh 3.5µM, ERG Ets-DNA blk inactive, VP16 counter inactive, Integrin act MD inactive and Giardia killer inactive.
`Oc1ccc(Cl)cc1C1=NNC(c2ccc(Cl)cc2)C1` (centres undefined) gave RORgamma inh 8.9µM, ERG Ets-DNA blk inactive, VP16 counter 16µM, Integrin act MD inactive and Giardia killer inactive.
For Cc1ccc(-n2cc[nH]c2=S)cc1C the results were RORgamma inh 0.05µM, ERG Ets-DNA blk inactive, VP16 counter inactive, Integrin act MD inactive and Giardia killer inactive.
`O=C(NCCCN1CCCC1=O)c1cc(-c2ccc3c(c2)OCO3)nc2ccccc12` gave RORgamma inh inactive, ERG Ets-DNA blk inactive, VP16 counter inactive, Integrin act MD inactive and Giardia killer inactive.
`CCOC(=O)C1=C(CSc2nc(C)ccc2C#N)OC(N)=C(C#N)C1c1cccc(OC)c1OC` (centres undefined) gave RORgamma inh 20µM, ERG Ets-DNA blk inactive, VP16 counter inconclusive, Integrin act MD inactive and Giardia killer inactive.
Screening O=C(NCc1ccccc1Cl)c1ccc(NC(=O)N2CCSc3ncccc32)cc1 returned ERG Ets-DNA blk inactive.
`Cc1ccc2c(Sc3ccc(Cl)cc3)c(C(=O)N3CCCCC3)[nH]c2c1` gave ERG Ets-DNA blk inactive.
For O=C1[C@H]2[C@H]3[C@H](O)[C@H](O)C/C(=N/OCc4ccccc4)[C@@H]3CC[C@@H]2C(=O)N1C1CCCCC1 the results were RORgamma inh inactive[10 µM] and VP16 counter inactive[10 µM].
C=CCOC(=O)N[C@H](/C(C(=O)OC)=C(\C)NCc1ccccc1)c1ccc(Br)cc1 was read as RORgamma inh inactive and VP16 counter inactive.
c1ccc(-c2nnc3sc(-c4csc5c4CCCC5)nn23)cc1 was read as RORgamma inh 6.31µM, ERG Ets-DNA blk inactive, VP16 counter inconclusive, Integrin act MD inactive and Giardia killer inactive.
Screening CCN(C(C)=O)c1ccc(Oc2nc(OC)cc(OC)n2)cc1 returned RORgamma inh inactive, ERG Ets-DNA blk inactive, VP16 counter inactive, Integrin act MD inactive and Giardia killer inactive.
For CCn1c(C(C)NC(=O)c2ccc(Cl)cc2)n[nH]c1=S (centres undefined) the results were RORgamma inh 7.1µM, ERG Ets-DNA blk inactive, VP16 counter inactive[10 µM], Integrin act MD inactive and Giardia killer inactive.
`FC(F)(F)c1cccc(CNC(=S)Nc2ccccc2)c1` gave RORgamma inh 5.6µM, ERG Ets-DNA blk inactive, VP16 counter inactive[10 µM], Integrin act MD inactive and Giardia killer inactive.
Screening Cc1ccc(C2CC(c3cccs3)=NN2C(=O)CCl)cc1 (centres undefined) returned RORgamma inh 18µM, ERG Ets-DNA blk inactive, VP16 counter inconclusive, Integrin act MD inactive and Giardia killer inactive.
`Nc1ncnc(Sc2ccc(Cl)cc2)c1[N+](=O)[O-]` gave RORgamma inh inactive, ERG Ets-DNA blk inactive, VP16 counter inactive, Integrin act MD inactive and Giardia killer inactive.
Screening Cc1cccc(C)c1NC(=S)/C(=C(\[O-])c1cccs1)[n+]1ccccc1 returned RORgamma inh inconclusive, ERG Ets-DNA blk inactive, VP16 counter 20µM, Integrin act MD inactive and Giardia killer inactive.
Screening Cc1ccc(-c2nc(N)s[n+]2-c2ccccc2)cc1 returned RORgamma inh inactive, ERG Ets-DNA blk inactive, VP16 counter inactive, Integrin act MD inactive and Giardia killer inactive.
For O=C1CC2C(CCC23OCCO3)c2ccc3ccccc3c21 (centres undefined) the results were Integrin act MD inactive and Giardia killer inconclusive.
Screening N#C/C(=C\c1ccc([N+](=O)[O-])o1)c1nc2ccccc2[nH]1 returned RORgamma inh 2µM, ERG Ets-DNA blk inactive, VP16 counter 1.58µM, Integrin act MD inactive and Giardia killer inactive.
`O=C(CNc1cccc2ccccc12)N/N=C/c1ccc(C(=O)O)cc1` gave RORgamma inh inactive, ERG Ets-DNA blk inactive, VP16 counter inactive, Integrin act MD inactive and Giardia killer inactive.
O=C(c1cc(-c2ccc(Cl)cc2)on1)N1CCCCCC1 was read as RORgamma inh inactive, ERG Ets-DNA blk inactive, VP16 counter inactive, Integrin act MD inactive and Giardia killer inactive.
`CCC(=O)N1c2ccc(S(=O)(=O)CCC(=O)Nc3ccc(Br)c(C)c3)cc2CC1C` (centres undefined) gave ERG Ets-DNA blk inactive.
Cc1ccc(C(=O)c2ccc([N+](=O)[O-])cc2)cc1 was read as RORgamma inh inactive, VP16 counter inactive, Integrin act MD inactive and Giardia killer inactive.
`Cc1ccc(NC(=S)c2nc3ccccc3[nH]2)c(C)c1` gave RORgamma inh 14.1µM, ERG Ets-DNA blk inactive, VP16 counter inconclusive, Integrin act MD inactive and Giardia killer inactive.
Screening CN1CCC/C1=C/C=C1\SC(=S)NC1=O returned RORgamma inh inactive, VP16 counter inconclusive, Integrin act MD inactive and Giardia killer inactive.
Screening O=C(NNc1cccc(Cl)n1)c1c(Cl)cccc1Cl returned RORgamma inh inactive, ERG Ets-DNA blk inactive, VP16 counter inactive, Integrin act MD inactive and Giardia killer inactive.
Screening CCC(=O)N/C(N)=N/c1nc2ccccc2o1 returned RORgamma inh 13µM, ERG Ets-DNA blk inactive, VP16 counter inconclusive, Integrin act MD inactive and Giardia killer inactive.
For O=S(=O)(Nc1cc(O)cc2cccnc12)c1ccc(Br)s1 the results were RORgamma inh 7.94µM and VP16 counter 6.31µM.
`CC(C)(C)NC(=S)NNC(=O)c1ccncc1` gave RORgamma inh 1.1µM, ERG Ets-DNA blk inactive, VP16 counter 18µM, Integrin act MD inactive and Giardia killer inactive.
